ssDAF-12 act = activates DAF-12 receptor from parasite S. stercoralis; HEK293 ssDAF-12/GRIP1 lit1-tk-luc reporter, luminescence; % of 3 µM dafachronic acid response; activation, % at 6.8 µM; actives 1% (n = 370,000);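 active = activation above the mean over all tested compounds plus 3 SD, cut at about 0.9% in these data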;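 note: 0% = DMSO-only wells and 100% = 3 µM delta7-dafachronic acid wells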
DAX1 inh-1 = inhibits human nuclear receptor DAX1; actives 0.99% (n = 340,000); inhibition, % at 6.75 µM; P51843; HEK293 Gal4-DAX1 luciferase reporter, luminescence;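 active = inhibition above the mean over all tested compounds plus 3 SD, cut at about 4.2% in these data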;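 note: 0% = DAX1-transfected cells with DMSO and 100% = empty-vector control cells with DMSO; inhibition shows as a rise in luminescence from relieved DAX1 repression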
hcDAF-12 act = H. contortus DAF-12 activation, primary screen; HEK293 hcDAF-12 lit1-tk-luc reporter, luminescence; 0% DMSO, 100% Δ7-dafachronic acid; actives 1.4% (n = 370,000); AID 652067; activation, % at 6.8 µM;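 active = activation above the mean of all tested compounds plus 3 SD, cut at about 5.5% in these data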;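 note: 100% = response to 3 µM Δ7-dafachronic acid high control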
hgDAF-12 ag = hgDAF-12 agonism, primary luciferase screen. activation, % at 6.8 µM. HEK293 GAL4-hgDAF12 UAS-luciferase reporter, agonist luminescence; normalized to butyrate control. actives 1.8% (n = 370,000);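 active = activation above a cutoff set at the mean of all screened compounds plus 3 SD, cut at about 10% in these data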;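 note: 0% = DMSO wells and 100% = sodium butyrate wells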
DAX1 inh-2 = DAX1 (NR0B1) inhibition, primary screen. HEK293T StAR-luciferase reporter, SF-1/DAX-1 repression relief. inhibition, % at 6.8 µM. actives 1.1% (n = 370,000);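 active = inhibition above the mean over all tested compounds plus 3 SD, cut at about 3.6% in these data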;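 note: 0% = DAX-1 cells with DMSO and 100% = cells lacking DAX-1 with DMSO; higher inhibition means more luminescence from relief of DAX-1 repression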
LXRb hcDAF ctr = LXR-beta agonism as hcDAF-12 counter-screen; shares compounds with hcDAF-12 act; 3,400 tested, under 10 active; activation, % at 6.8 µM; HEK293 Gal4-LXR tk-luc reporter, luminescence, 24 h; normalized: DMSO 0%, positive control 100%;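 active = mean percent activation of the reporter above a cutoff set as the average over tested compounds plus their standard deviation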
Target sequence (P55055 whole entry, looked up, the tested form may be a part): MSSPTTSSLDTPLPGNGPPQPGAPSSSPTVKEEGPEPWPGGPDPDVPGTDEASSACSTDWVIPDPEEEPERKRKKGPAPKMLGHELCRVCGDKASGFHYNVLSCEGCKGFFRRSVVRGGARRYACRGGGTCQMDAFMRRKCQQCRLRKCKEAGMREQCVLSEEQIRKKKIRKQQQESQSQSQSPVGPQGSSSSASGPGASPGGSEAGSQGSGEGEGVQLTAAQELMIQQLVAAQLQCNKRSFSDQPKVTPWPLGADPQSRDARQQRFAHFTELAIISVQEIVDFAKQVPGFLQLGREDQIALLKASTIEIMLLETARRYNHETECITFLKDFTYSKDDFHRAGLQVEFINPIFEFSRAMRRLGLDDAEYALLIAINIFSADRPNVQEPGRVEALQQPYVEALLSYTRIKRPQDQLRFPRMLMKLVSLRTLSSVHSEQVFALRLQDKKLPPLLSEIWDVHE
hcDAF12 ag = hcDAF-12 agonism, confirmation assay | shares compounds with hcDAF-12 act | activation, % at 6.8 µM | actives 61% (n = 3,400) | AID 743032 | HEK293 hcDAF-12 lit1-tk-luc reporter, luminescence; % of Δ7-dafachronic acid response;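 active = mean activation across triplicate tests above the threshold derived from the earlier primary screen, cut at about 5.5% in these data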;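 note: 0% = DMSO only wells and 100% = 3 µM Δ7-dafachronic acid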
hgDAF12 conf = hgDAF-12 agonism, confirmation assay; AID 743050; actives 80% (n = 3,300); HEK293 GAL4-hgDAF12 luciferase reporter, agonist mode; percent of butyrate response; shares compounds with hgDAF-12 ag; activation, % at 6.8 µM;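 active = mean activation over triplicate wells above the hit cutoff derived from the earlier primary screen, cut at about 11% in these data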;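 note: 0% = DMSO low control and 100% = 2 mM sodium butyrate high control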
LXRb DAF12 ctr = counter-screen for DAF-12 agonists: agonists of human LXR-beta; HEK293 Gal4-LXR luciferase reporter, 24 h; 3,300 tested, under 10 active; AID 743051; shares compounds with hgDAF-12 ag; activation, % at 6.8 µM;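 active = mean activation of the triplicate above a set limit carried over from the primary screen, none filed active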
* hit, by the source's call; / = not tested or not shown. Most compounds without a hit are left out; they make up all but 4.1% or so of the library.

SMILES	ssDAF-12 act	DAX1 inh-1	hcDAF-12 act	hgDAF-12 ag	DAX1 inh-2	LXRb hcDAF ctr	hcDAF12 ag	hgDAF12 conf	LXRb DAF12 ctr
COc1cccc(-c2nc3ccccc3s2)c1	1.7*	1	15*	17*	4.4*	2	11*	27*	1
CC(C)c1[nH]nc2c1C(c1ccccc1)NC2=O (stereo unspecified)	-1	/	-1	2	1	/	/	/	/
O=C(Nc1nc2ccc(Cl)cc2s1)c1ccco1	0	1	7.4*	16*	4	1	6.6*	17*	1
CCN(CC)C(=O)CC[C@@H]1CC[C@]2(CCCN(S(C)(=O)=O)C2)O1	-1	/	1	-1	0	/	/	/	/
O=C(O)c1ccc(N/N=C/c2ccc(F)c(F)c2)cc1	1	-2	11*	18*	4	2	8.2*	16*	1
COc1cccc(-c2noc(-c3cccs3)n2)c1	1.4*	2	6.9*	15*	4.0*	2	11*	21*	1
O=C(Nc1ccc2c(c1)OCCO2)c1ccc(Br)cc1	0	2	8.3*	15*	2	2	7.2*	14*	1
O=C(Nc1ccc2ccccc2c1)c1onc2c1CCCC2	1.4*	1	12*	14*	3	2	6.4*	21*	1
Cc1cc(N=Nc2c(O)c3ccccc3[nH]c2=O)ccc1N=Nc1ccc(C(=O)N(C)C)cc1	0	1	4	3	0	/	/	/	/
O=C(CCl)Nc1ccc(N=Nc2ccccc2)cc1	0	2	3	5	-1	/	/	/	/
Cc1occc1-c1nnc(SCC(=O)Nc2ccc3ncccc3c2)n1-c1ccccc1	0	/	-1	3	-1	/	/	/	/
S=C(Nc1ccc(Cl)cc1)c1nc2ccccc2[nH]1	0	2	7.3*	18*	4	1	6.5*	16*	1
O=C(Nc1cc(Cl)ccc1F)C1CCCN1S(=O)(=O)c1cccc2cccnc12 (stereo unspecified)	-2	/	-4	-2	-2	/	/	/	/
NC(=O)c1ccccc1NC(=O)Nc1cccc(Cl)c1	-1	-1	0	3	0	/	/	/	/
Fc1ccc(-c2csc(Nc3ccccn3)n2)c(F)c1	3.4*	3	15*	14*	2	2	16*	20*	1
COC(=O)C1=C(C)N(Cc2cccc(C(F)(F)F)c2)C(=NCc2ccccc2C(F)(F)F)NC1c1cccc(F)c1 (stereo unspecified)	-1	/	-1	3	-1	/	/	/	/
COC(=O)[C@]12C[C@H](CC(=O)N3CCN(C(=O)c4ccco4)CC3)C(=O)N(CCc3ccc(OC)c(OC)c3)C1=C[C@H](COCc1ccccc1)O[C@@H]2C	-1	/	-1	-2	0	/	/	/	/
CN1CCSc2ccc(C(=O)Nc3cc(F)ccc3F)cc21	1.1*	9.5*	7.2*	20*	4.3*	2	4	18*	1
CCOC(=O)c1c(N)sc(C(=O)Nc2ccccc2)c1C	0	-1	10*	28*	3	2	8.9*	22*	1
Cc1ccc(Nc2nc(-c3ccncc3)cs2)cc1	2.4*	1	8.9*	16*	4.2*	1	7.2*	19*	1
CCCCN1C(=O)N2CCc3ccccc3C2CS1(=O)=O (stereo unspecified)	-1	/	1	3	0	/	/	/	/
CN1C(=O)C(=O)N2C(=C[C@]3(c4c[nH]c5ccccc45)c4ccccc4N[C@H]23)C1=O	0	/	4	2	/	/	/	/	/
CCc1sc(C(=O)Nc2nc(C)cs2)cc1C	0	0	9.2*	15*	3	2	6.1*	17*	1
Cc1ccccc1-c1nnc(-c2ccccc2)o1	1	3	7.8*	14*	2	1	9.3*	17*	1
COc1cccc(C(=O)Nc2ccc3ccccc3c2)c1	0	-2	7.5*	17*	2	2	9.9*	24*	2
SMILES	ssDAF-12 act	DAX1 inh-1	hcDAF-12 act	hgDAF-12 ag	DAX1 inh-2	LXRb hcDAF ctr	hcDAF12 ag	hgDAF12 conf	LXRb DAF12 ctr
COc1ccc(-c2ccc(C(=O)Nc3ccc(OC)nc3)c3occc23)c(C)c1	-1	/	-3	-4	-2	/	/	/	/
Cn1cc(CCOCc2ccc(Br)cc2)c2ccccc21	0	/	-1	4	0	/	/	/	/
O=c1c2cc(Br)ccc2nc(-c2ccc(Cl)cc2)n1O	0	0	-1	1	0	/	/	/	/
O=C(Nc1ccc2c(c1)CCC2)c1cccc(F)c1	1	1	8.0*	19*	4.4*	1	5.7*	14*	1
CN(C)c1ccc(Nc2nc(-c3cccnc3)cs2)cc1	1.3*	2	12*	18*	2	2	9.7*	23*	1
Cn1c(COc2ccc(F)cc2)nc2ccccc21	0	2	4	9	1	/	/	/	/
O=C(CNC1CCCCC1)Nc1cccc([N+](=O)[O-])c1	-1	3	-1	1	0	/	/	/	/
COC(=O)[C@H](C(C)C)N(CCc1cn(Cc2ccccc2)nn1)S(=O)(=O)c1ccccc1Br	-1	/	-2	-4	1	/	/	/	/
O=C(N1CCC(n2nc(-c3ccccc3)oc2=O)CC1)C1(c2ccccc2)CCCC1	0	/	0	-2	/	/	/	/	/
O=C(Nc1ccc2c(c1)OCO2)c1ccc(Br)s1	1.6*	2	13*	25*	4.3*	2	15*	22*	1
O=C(Nc1cccc(O)c1)c1c(O)c2ccccc2[nH]c1=O	3.9*	5.0*	14*	13*	2	2	15*	24*	1
O=C(Nc1nc2ccccc2s1)c1ccc(Cl)s1	0	6.5*	8.4*	15*	4.0*	2	7.2*	21*	1
COC(=O)c1c(NC(=O)CSc2nnc(Cn3nnc4ccccc43)n2C)sc(C)c1C	-1	1	-1	0	1	/	/	/	/
CCCN1C(=O)C(O)(c2c(C)[nH]c3ccccc23)c2ccccc21 (stereo unspecified)	0	2	4	1	0	/	/	/	/
Cn1c(=O)cc(OCCCC(=O)Nc2cc(C(F)(F)F)ccn2)c2ccccc21	-3	/	-5	-11	/	/	/	/	/
Cc1ccc(-c2nc3cccnc3s2)cc1NS(=O)(=O)c1ccc2c(c1)OCCO2	0	1	4	3	-1	/	/	/	/
Cc1ccc(COc2ccc(/C=N/O)cc2)cc1	1.4*	5.5*	7.8*	17*	2	1	7.0*	17*	1

Source: PubChem
